Assay results as given in PubChem BioAssay AID687001 (Broad Institute, 2013).
Results with a measured potency or affinity are listed apart. The source made the active and inactive calls.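 Rule for the calls: active = signal-lowering compounds whose fitted half-maximal concentration is at or below twice the top tested dose in every run; inconclusive = runs disagree, flat 30 to 70% inhibition, or poor curve fit; inactive = the rest.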

Target: Protein S100-A4 (Homo sapiens) (UniProt P26447)
Assay: human S100A4 peptide interaction inhibition curves – biochemical, fluorescence polarization, cherry-picked hits, dose response (AID 687001)

Protein S100-A4 (Homo sapiens), sequence (P26447 whole entry, looked up): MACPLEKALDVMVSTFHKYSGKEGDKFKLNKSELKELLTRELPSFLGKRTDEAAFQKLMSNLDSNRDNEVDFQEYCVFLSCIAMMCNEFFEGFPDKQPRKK

Row | SMILES | outcome
1 | O=C(Cc1cccnc1)N1CCCCN2[C@@H](CO)[C@@H](c3ccc(C#CC4(O)CCCC4)cc3)[C@@H]2C1 | inactive
2 | CCCCCSc1cc(O)c(C(CNC)C(C)C)cc1OC (configuration not stated) | inactive
3 | O=C(O)Cn1cc(/C=C2\C(=O)NC(=O)N(c3ccc(Br)cc3)C2=O)c2ccccc21 | inactive
4 | O=[N+]([O-])c1cc(Cl)c(Cl)cc1Cl | inactive
5 | CCCCn1nnnc1C(c1cccc2ccccc12)N1CCC2(CC1)C(=O)NCN2c1ccccc1 (configuration not stated) | inactive
6 | O=Cc1cn(Cc2ccc(Br)cc2)c2ccccc12 | inactive
7 | CCN(CC)C(=O)[C@@H]1C=C2c3cccc4[nH]c(Br)c(c34)C[C@H]2N(C)C1 | inactive
8 | CCOC(=O)c1ccc(N=Cc2c(O)n(-c3ccccc3F)c(=S)[nH]c2=O)cc1 | inactive
9 | COc1ccc(OC)c(N2C(=O)CC(=O)NC2=O)c1 | inactive
10 | CCC12CCN(CC3(O)CC3)C(Cc3ccc(O)cc31)C2(C)C (configuration not stated) | inactive
11 | CN(C)c1cc[n+](CC(O)C[n+]2ccc(N(C)C)cc2)cc1 | inactive
12 | COC(=O)[C@]1(C)C[C@H]1[C@H](NP(=O)(c1ccccc1)c1ccccc1)c1ccccc1 | inactive
13 | c1ccc(-c2ccncc2)cc1 | inactive
14 | CCOC(=O)C1=C(N)OC2=C(C(=O)CC(C)(C)C2)C12C(=O)Nc1ccccc12 (configuration not stated) | inactive
15 | C=CCN1CC[C@]23c4c5ccc(O)c4OC2C(O)CC[C@@]3(O)[C@H]1C5 (some centres not stated) | inactive
16 | COC(C)(C)CCCC(C)C/C=C/C(C)=C/C(=O)OC(C)C (configuration not stated) | inactive
17 | O=C(O)[C@H]1[C@H](CO)[C@H]2Cn3c(ccc(-c4ccncc4)c3=O)[C@@H]1N2C(=O)C1CCCCC1 | inactive
